Data on 14 molecules can be found in PubChem BioAssay.

The source made the active and inactive calls.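 The calls were made as follows, unless noted: active = visual image review flags a hit and inhibition of aggregation exceeds 20%; inconclusive = visual hit but inhibition at or below 20%; inactive = no hit on visual image review.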

Assay [1] in a line: inhibitors of TNFa-induced NFkB p65 translocation, primary screen, imaging, HUVEC, MLSMR starter and 10KST1 sets (AID 438;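 active = inhibition above 20% together with a positive visual image hit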;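 also: compound added about 3h40 before a 20 min TNFalpha stimulation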;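 as to inhibition: signal is the nuclear over cytoplasmic p65 intensity ratio per well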). To be noted: HUVEC TNFa-induced p65 nuclear translocation; cell count: measured here: nuclei count (cytotoxicity indicator), at 2.08 µM; inhibition: at 2 µM, stronger effect = higher value, 0% TNFa-plus-vehicle, 100% no-TNFa wells.
The nature of assay [2]: inhibitors of mutant huntingtin aggregation, primary screen, imaging, exon1htt(103Q)mCFP cells, high-content imaging (AID 483).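 Also: compound exposure lasted 3 days before fixation.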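 As to nuclei count: percent of the per-plate median nuclei count of sample wells.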 Particulars: exon1htt(103Q)mCFP cell line, aggregate imaging, at 2 µM; inhibition of aggregation: stronger effect = higher value; nuclei count: measured here: cell count, toxicity.
Assay [3] is described as follows: inhibitors of E-selectin induction by TNFa, primary screen, imaging, HUVEC, immunofluorescence, MLSMR starter and 10KST1 sets (AID 487;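 active = visually confirmed hit in the image check and inhibition above 20%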;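 as to inhibition: signal is fraction of cell area covered by stained E-selectin grains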;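 as to nuclei count: 100% = median nuclei count of all wells on the same plate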). Particulars: HUVEC TNFalpha-induced E-selectin immunofluorescence imaging, at 2 µM; inhibition: stronger effect = higher value; nuclei count: measured here: cell number, toxicity.
Assay [4] has as its target Voltage-gated potassium channel subunit beta-2 (Rattus norvegicus) (UniProt P62483). The assay is described as follows: KvBeta enzyme negative modulators, primary screen, biochemical, NADPH fluorescence (AID 622;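 active = fluorescence slope higher than the sample average by over 3 SD, cut at about -0.22 in these data, passing the limit was not always enough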;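 also: slope of raw intensity against log time taken from 70 to 1610 s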). Particulars: recombinant KvBeta, 4-cyanobenzaldehyde reduction, at 10 µM, stronger effect = higher value.
For assay [5] the target is unchanged. The assay is described as follows: KvBeta positive modulators, primary screen, biochemical, NADPH fluorescence (AID 623;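 active = NADPH fluorescence slope more negative than the mean of all samples by about 3 SD, 99.7% confidence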;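 also: fluorescence intensity change per second fitted from 20 to 320 s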). Particulars: Recombinant KvBeta, NADPH fluorescence decrease slope, 10 min; at 10 µM; stronger effect = lower value.
Assay [6] concerns the target Alpha-2C adrenergic receptor (Homo sapiens) (UniProt P18825). The assay is described as follows: modulators of alpha2C/GIRK thallium flux, primary screen, cell-based, HEK293 alpha2C/GIRK1/2 (AID 624;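 active = fluorescence slope after compound addition differing from the mean of all screened samples at 99.7% confidence, in either direction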;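 also: slope of fluorescence ratio to pre-addition baseline per second over 15 to 24 s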). Particulars: thallium flux BTC fluorescence, at 10 µM, actives lie on both sides.
Assay [7] can be described thus: inhibitors of Sendai virus-induced IRF3 signaling, primary screen, TLR/RLR signaling modifier project, cell-based, Sendai virus stimulus, luciferase, 10K MLSCN set (AID 602276;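 active = inhibition at or above 50% at 10 µM; inactive = inhibition below 50%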;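 also: firefly luciferase from ISG56 promoter only with Renilla not read in this screen; 0% = Sendai virus plus DMSO and 100% = medium plus DMSO without virus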). Particulars: HEK293 RL24 IRF3 luciferase reporter, at 10 µM, stronger effect = higher value.
Assay [8] is described as follows: inhibitors of poly I:C-induced TLR3 signaling, primary screen, cell-based, poly I:C stimulus, luciferase, 10K MLSCN set (AID 602277;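 active = inhibition of the reporter signal at or above 50%; inactive = inhibition below 50%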). Particulars: HEK293-TLR3 RL24 IRF3 luciferase reporter, at 10 µM, stronger effect = higher value.

Alpha-2C adrenergic receptor (Homo sapiens), sequence (P18825 whole entry, looked up): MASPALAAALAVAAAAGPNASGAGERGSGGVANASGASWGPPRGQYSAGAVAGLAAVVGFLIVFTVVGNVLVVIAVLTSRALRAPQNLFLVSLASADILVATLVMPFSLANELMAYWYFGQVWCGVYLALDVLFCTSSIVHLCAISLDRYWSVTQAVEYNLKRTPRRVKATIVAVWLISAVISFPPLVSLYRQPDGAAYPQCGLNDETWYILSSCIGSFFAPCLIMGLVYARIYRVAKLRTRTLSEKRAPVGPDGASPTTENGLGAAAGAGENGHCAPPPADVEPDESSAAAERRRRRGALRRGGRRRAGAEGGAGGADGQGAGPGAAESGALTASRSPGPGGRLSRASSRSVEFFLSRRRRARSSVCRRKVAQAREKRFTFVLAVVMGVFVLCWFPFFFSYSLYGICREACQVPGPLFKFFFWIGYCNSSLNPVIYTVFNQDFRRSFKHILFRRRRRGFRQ
Voltage-gated potassium channel subunit beta-2 (Rattus norvegicus), sequence (P62483 whole entry, looked up): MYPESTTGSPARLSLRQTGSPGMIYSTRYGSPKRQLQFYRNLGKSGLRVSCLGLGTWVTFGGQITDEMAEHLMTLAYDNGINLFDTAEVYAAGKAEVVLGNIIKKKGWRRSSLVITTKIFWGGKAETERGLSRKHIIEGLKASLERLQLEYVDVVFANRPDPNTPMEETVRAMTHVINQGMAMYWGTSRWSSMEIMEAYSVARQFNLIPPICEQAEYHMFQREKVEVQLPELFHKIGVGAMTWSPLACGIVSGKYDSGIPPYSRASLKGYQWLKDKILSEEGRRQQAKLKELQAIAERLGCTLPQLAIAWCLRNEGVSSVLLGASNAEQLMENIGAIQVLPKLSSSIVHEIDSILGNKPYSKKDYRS

In the case of `O=C(Nc1ccncc1)C1c2ccccc2Oc2ccccc21`, the cell count in assay [1] was 722. For the same molecule, the inhibition in assay [1] was 2.8% (inactive); in assay [3], 19.9% (inactive); in assay [7], 12.2% (inactive); in assay [8], 17.7% (inactive). The inhibition of aggregation in assay [2] is 1.3% (inactive). Besides, the nuclei count in assay [2] was 90.9%; in assay [3], 102%. For the same molecule, the fluorescence slope in assay [4] was -0.201 (inactive). In addition, in assay [5], the NADPH fluorescence slope is -1e-05 (inactive). The slope in assay [6] was 0.0059 (inactive).
As to `COC(=O)c1ccccc1NC(=O)CSc1nc2c(c(=O)n(C)c(=O)n2C)n1C`, the cell count in assay [1] was 470. Also, the inhibition in assay [1] was 1% (inactive); in assay [3], 9.9% (inactive); in assay [7] it was -17.1% (inactive); in assay [8], -34.2% (inactive). In addition, in assay [2], the inhibition of aggregation was -5.1% (inactive). For the same molecule, the nuclei count in assay [2] came to 95.9%; in assay [3] it was 119%. For the same molecule, the fluorescence slope in assay [4] is -0.382 (inactive). Also, the NADPH fluorescence slope in assay [5] is 2e-05 (inactive). Further, the slope in assay [6] was 0.00766 (inactive).
Turning to `Cc1ccc(N(C(C)C(=O)Nc2ccc(S(=O)(=O)N3CCOCC3)cc2)S(C)(=O)=O)cc1` (centres undefined), the cell count in assay [1] is 522. Further, the inhibition in assay [1] was -7.3% (inactive); in assay [3] it was -0.3% (inactive); in assay [7] it was 5.72% (inactive); in assay [8], 10.8% (inactive). Also, in assay [2], the inhibition of aggregation is 23.8% (inactive). Further, the nuclei count amounted to 68.3% in assay [2] and 92.3% in assay [3]. The fluorescence slope in assay [4] is -0.518 (inactive). Moreover, the NADPH fluorescence slope in assay [5] was -1.3e-05 (inactive). For the same molecule, the slope in assay [6] was 0.00486 (inactive).
Consider `COc1ccc(C(=O)Nc2nc(C)c(C(=O)N(C)C)s2)cc1OC`, for which, in assay [1], the cell count came to 435. Moreover, the inhibition was 2.8% (inactive) in assay [1], -16.9% (inactive) in assay [3], -7.68% (inactive) in assay [7] and -30.5% (inactive) in assay [8]. In addition, the inhibition of aggregation in assay [2] was 5.4% (inactive). In addition, the nuclei count was 102% in assay [2] and 91.8% in assay [3]. The fluorescence slope in assay [4] was -0.461 (inactive). In assay [5], the NADPH fluorescence slope is 2.3e-06 (inactive). Also, in assay [6], the slope was 0.00371 (inactive).
On to `COc1ccc(OC)c(-c2nnc(SCC(=O)NC3CCCCC3)o2)c1`, for which the cell count in assay [1] stood at 738. The inhibition in assay [1] was 2.1% (inactive); in assay [3], -24.5% (inactive); in assay [7], -17.4% (inactive); in assay [8], 0.755% (inactive). Moreover, in assay [2], the inhibition of aggregation was 13.9% (inactive). Besides, the values for the nuclei count in assay [2] and in assay [3] were 97.8% and 114%, respectively. In addition, in assay [4], the fluorescence slope is -0.574 (inactive). Moreover, in assay [5], the NADPH fluorescence slope is -1.4e-05 (inactive). Also, in assay [6], the slope was 0.00689 (inactive).
With `CCc1ccc(N2CC34C=CC(O3)C(C(=O)OC)C4C2=O)cc1` (centres undefined), the cell count in assay [1] stood at 535. The inhibition in assay [1] is 4% (inactive); in assay [3] it was -7.9% (inactive); in assay [7], 7.96% (inactive); in assay [8] it was 30.4% (inactive). For the same molecule, the inhibition of aggregation in assay [2] was 11.3% (inactive). Further, the nuclei count stood at 85.3% in assay [2] and 101% in assay [3]. In assay [4], the fluorescence slope was -0.589 (inactive). Besides, the NADPH fluorescence slope in assay [5] is 6.6e-06 (inactive). Also, in assay [6], the slope is 0.00784 (inactive).
For `O=S(=O)(Nc1cccnc1)c1cc(Cl)ccc1Cl`, the cell count in assay [1] turned out to be 395. In addition, the inhibition is 2.5% (inactive) in assay [1], 26.2% (inactive) in assay [3], 23.6% (inactive) in assay [7] and 7.22% (inactive) in assay [8]. The inhibition of aggregation in assay [2] is 6.1% (inactive). Also, the nuclei count came out at 99.9% in assay [2] and 115% in assay [3]. Moreover, the fluorescence slope in assay [4] is -0.286 (inactive). The NADPH fluorescence slope in assay [5] was 2e-06 (inactive). Besides, the slope in assay [6] was 0.00524 (inactive).
Take `CCOC(=O)c1nnn(CC(=O)Nc2cccc(F)c2)c1C(=O)OCC`: the cell count in assay [1] was determined as 581. The inhibition in assay [1] is -7.9% (inactive); in assay [3], -41.8% (inactive); in assay [7] it was 3.63% (inactive); in assay [8] it was 12.6% (inactive). In addition, in assay [2], the inhibition of aggregation was 8.9% (inactive). For the same molecule, the nuclei count came out at 124% in assay [2] and 112% in assay [3]. Moreover, the fluorescence slope in assay [4] was -0.6 (inactive). For the same molecule, the NADPH fluorescence slope in assay [5] is -1.1e-05 (inactive). The slope in assay [6] was 0.00821 (inactive).
Turning to `CCCn1cnc2c(cnn2-c2ccc(F)cc2)c1=O`, the cell count in assay [1] is 451. Also, the inhibition in assay [1] is 5.5% (inactive); in assay [3], -41.5% (inactive); in assay [7], -35.2% (inactive); in assay [8] it was -147% (inactive). Moreover, in assay [2], the inhibition of aggregation is 11.2% (inactive). In addition, the nuclei count in assay [2] was determined as 85.6%; in assay [3] it was 124%. Also, the fluorescence slope in assay [4] is -0.536 (inactive). For the same molecule, the NADPH fluorescence slope in assay [5] is 1.4e-05 (inactive). For the same molecule, the slope in assay [6] is 0.00574 (inactive).
As to `CNC(=O)CSc1nnc(-c2cc3c(C)nn(-c4ccccc4)c3s2)n1C`, the cell count in assay [1] was found to be 428. Moreover, the inhibition in assay [1] is 4.3% (inactive); in assay [3], -35.6% (inactive); in assay [7], -6.24% (inactive); in assay [8], -6.6% (inactive). Also, in assay [2], the inhibition of aggregation was 2.8% (inactive). The nuclei count in assay [2] was 74.6%; in assay [3], 118%. The fluorescence slope in assay [4] is -0.405 (inactive). In addition, the NADPH fluorescence slope in assay [5] was 4.5e-05 (inactive). Besides, the slope in assay [6] was 0.00659 (inactive).
For the molecule `O=C(Nc1ccc(OC(=O)c2ccco2)cc1)c1ccco1`, in assay [1], the cell count came out at 239. Moreover, the inhibition in assay [1] is -2.2% (inactive); in assay [3], 10.8% (inactive); in assay [7], 4.1% (inactive); in assay [8] it was -1.78% (inactive). Moreover, the inhibition of aggregation in assay [2] is -7.4% (inactive). Moreover, the nuclei count in assay [2] was determined as 92%; in assay [3] it was 101%. The fluorescence slope in assay [4] is -0.442 (inactive). In addition, the NADPH fluorescence slope in assay [5] was -1e-05 (inactive). Moreover, the slope in assay [6] was 0.00563 (inactive).
In the case of `O=C(COc1ccccc1F)NC1CC1`, the cell count in assay [1] came to 235. Further, the inhibition in assay [1] was -13% (inactive); in assay [3], 19.9% (inactive); in assay [7], -0.955% (inactive); in assay [8] it was 11% (inactive). Further, the inhibition of aggregation in assay [2] was 14.4% (inactive). Further, the figures for the nuclei count in assay [2] and in assay [3] were 92.8% and 100%, respectively. Besides, the fluorescence slope in assay [4] is -0.395 (inactive). In addition, the NADPH fluorescence slope in assay [5] is -4.8e-05 (inactive). Besides, the slope in assay [6] is 0.0037 (inactive).
Take `CCOCCCNC(=O)C1CCN(S(=O)(=O)c2c(C)noc2/C=C\c2ccc(OC)cc2)CC1`: the cell count in assay [1] came to 345. Moreover, the inhibition in assay [1] is 1.2% (inactive); in assay [3], -122% (inactive); in assay [7], -4.28% (inactive); in assay [8], 0.813% (inactive). Besides, in assay [2], the inhibition of aggregation was 32.8% (inactive). The results for the nuclei count in assay [2] and in assay [3] were 99.9% and 114%, respectively. Also, the fluorescence slope in assay [4] was -0.36 (inactive). Besides, in assay [5], the NADPH fluorescence slope is 3.9e-05 (inactive). Also, the slope in assay [6] is 0.00493 (inactive).
As for `CC1Cc2nc(SCC(=O)Nc3ccccc3F)n(C)c(=O)c2S1` (centres undefined), the cell count in assay [1] was 385. Besides, the inhibition in assay [1] is 4.4% (inactive); in assay [3], -15% (inactive); in assay [7] it was 10.7% (inactive); in assay [8] it was 3.28% (inactive). Further, the inhibition of aggregation in assay [2] is -9.2% (inactive). Further, the nuclei count in assay [2] turned out to be 98.4%; in assay [3], 113%. Also, the fluorescence slope in assay [4] is -0.505 (inactive). The NADPH fluorescence slope in assay [5] was -2.1e-05 (inactive). The slope in assay [6] is 0.00529 (inactive).
